# Tb PYK inh = inhibitors of Trypanosoma brucei pyruvate kinase. Q57TT1. TbPYK enzyme, Kinase-Glo Plus ATP luminescence, 45 min. Potency, µM (doses to about 76.8 µM), hits mostly inhibitors. 410,000 compounds, 0.12% hits. AID 624173; also: nearly all actives have a fitted effect of over 50% in size
#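 TbPYK + substrate in 50 mM TEA pH 7.2, 100 mM KCl, 10 mM MgCl2, 0.05% BSA, 0.01% Tween-20; cpd pinned; ADP 130 uM final; 45 min RT; Kinase-Glo Plus 10 min; luminescence endpoint.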
# RE007 growth inh = less growth of the S. pombe RE007 Vpr strain. S. pombe RE007 Vpr strain, BacTiter-Glo ATP luminescence, 24 h. Potency, µM (highest dose often 92.2 µM), usual class: inhibitors. 360,000 compounds, 0.21% hits; active = well fitted falling curve with a large enough effect; inconclusive = small, poorly fitted or top-dose-only effect; inactive = no such curve, though single readings can be large or run the other way; also: nearly all actives have a fitted effect of over 50% in size
#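 Fission yeast RE007 carrying one integrated HIV-1 vpr copy, seeded at OD 0.01 in PMG+AL medium with 23 nL pinned compound. Grown 24 h at 30 degrees; viability read by BacTiter-Glo luminescence after 5 min.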
# AMA1-RON2 inh = AMA1-RON2 (P. falciparum) interaction inhibition; AlphaScreen AMA1-biotinylated RON2 peptide binding; Potency, µM (highest dose often 58.2 µM), actives largely listed as inhibitors; 360,000 compounds, 0.2% hits; also: nearly all actives have a fitted effect of over 45% in size
#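 AMA1 (3D7) with his tag at 25 nM final met compounds first, then biotinylated RON2 peptide at 25 nM; detection used donor plus acceptor beads, 10 µg/mL apiece, read by AlphaScreen after 30 min at room temperature.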
# NS1 inh = influenza NS1 inhibition; Potency, µM (top dose mostly 46.1 µM); 270,000 compounds, 0.4% hits; calls by dose curve; also: actives are rising curves; nearly all actives have a fitted effect of over 50% in size
#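 Compounds were scored for reversing the slow growth caused by influenza A NS1 in S. cerevisiae, measured by optical density at 600 nm. Assay medium contained 2% galactose at pH 6.0; NS1-free yeast of the same strain were the positive control.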
# LmPK inhibitor = LmPK (Leishmania mexicana) enzyme inhibition; Q27686; purified LmPK, Kinase-Glo ATP luminescence, 1 h; Potency, µM (doses to about 57.5 µM), actives largely listed as inhibitors; 290,000 compounds, 0.37% hits; AID 1721
# Target sequence (Q27686 whole entry, looked up): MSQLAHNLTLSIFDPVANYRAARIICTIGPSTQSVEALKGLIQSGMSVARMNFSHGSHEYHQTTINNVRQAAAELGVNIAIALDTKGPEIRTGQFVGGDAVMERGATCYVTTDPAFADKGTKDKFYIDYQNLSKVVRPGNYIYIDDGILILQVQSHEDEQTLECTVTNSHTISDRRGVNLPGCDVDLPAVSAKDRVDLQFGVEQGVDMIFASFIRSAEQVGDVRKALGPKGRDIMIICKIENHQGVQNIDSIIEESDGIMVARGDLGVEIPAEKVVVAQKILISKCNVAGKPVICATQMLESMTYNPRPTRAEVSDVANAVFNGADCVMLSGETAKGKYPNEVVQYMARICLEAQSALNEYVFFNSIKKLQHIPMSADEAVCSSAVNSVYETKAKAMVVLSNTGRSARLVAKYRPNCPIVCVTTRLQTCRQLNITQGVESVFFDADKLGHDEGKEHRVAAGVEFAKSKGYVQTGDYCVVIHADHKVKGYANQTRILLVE
#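 Pyruvate kinase activity monitored as ATP production (luciferase luminescence). Conditions: 0.1 nM enzyme, 0.5 mM PEP, 0.1 mM ADP, 1 h, RT; normalized against uninhibited and no-enzyme wells.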
# Hits are given with their value; . = inactive; ? = inconclusive; / = no result shown; [ ] = dose if it differs, or a comment. An excerpt weighted towards active compounds, which were near 0.92% of everything screened. Unless noted, calls follow the shape of the dose curve; as a rule, active = well fitted curve in the direction sought with a large enough effect; inconclusive = small, poorly fitted or top-dose-only effect, or another doubt; inactive = no such curve, though single readings can be large; an effect the other way counts as inactive or inconclusive.
SMILES,Tb PYK inh,RE007 growth inh,AMA1-RON2 inh,NS1 inh,LmPK inhibitor
O=C(Nc1ccc(Cl)cc1Cl)c1cccc(N2C(=O)C=CC2=O)c1,?,1.26µM,.,.,.
O=C(OCn1ncc(Cl)c(Cl)c1=O)c1ccc(F)cc1,/,/,/,.,.
CC(=O)C1=C(C)NC(SCC(=O)c2ccc(Cl)cc2)=C(C#N)C1CC(C)C (stereo unspecified),.,.,.,.,.
CN(Cc1ccc(N(C)C)cc1)C(=O)c1cc2ccccc2o1,.,.,14.1µM,.,.
Cc1[nH]c2ccc(-c3n[nH]c(=S)n3-c3ccccc3)cc2c1C,?,.,.,?,?
CN(C)c1ccc(CN(CC2CCCO2)C(=O)c2cc3ccccc3o2)cc1 (stereo unspecified),.,.,15.8µM,/,/
C/C(=N/Nc1nc(C)cc(=O)[nH]1)C(=O)O,/,/,/,.,/
O=C(O)c1cccc(N2C(=O)C=CC2=O)c1,?,.,.,/,/
C=C[C@@H]1CN2CC[C@H]1CC2[C@H](O)c1ccnc2ccccc12 (stereo partly specified),/,/,/,.,/
COc1cccc(-n2c(-c3ccc4[nH]c(C)c(C)c4c3)n[nH]c2=S)c1,7.94µM,.,.,.,.
O=C(O)c1cc[c]([Hg][Cl])cc1,17.8µM,?,.,.,/
Fc1ccc(-c2nnc(NC3=NCCCCC3)o2)cc1,?,?,.,.,16µM
CCOc1ccc(N=c2cc(-c3ccc(OC)cc3)oc3ccccc23)cc1,.,.,14.1µM,.,.
CC(=O)C[C@H]1[C@H](O[C@H]2[C@H](OC(C)C(=O)N[C@@H](C)C(=O)N[C@H](CCC(=O)N[C@@H](CCCCN)C(=O)N[C@H](C)C(=O)O)C(N)=O)[C@@H](NC(=O)O)C(O)O[C@@H]2CO)O[C@H](CO)[C@@H](O)[C@@H]1O (stereo partly specified),.,/,/,/,/
C=CCC1(O)CCC2C3CCC4=CC(=O)CCC4=C3C=CC21C (stereo unspecified),.,/,/,/,/
Nc1ccc(-c2nc3ccc(C(=O)O)cc3s2)cc1,?,.,.,.,?
COc1cc(SC)ccc1C(=O)Nc1c(C)cccc1C,.,.,.,.,.
COc1ccc(C(=O)Nc2nc3ccccc3[nH]2)cc1,.,?,.,.,?
Cc1ccc2nc(SCCCCOc3ccccc3)[nH]c2c1,.,56.2µM,.,.,.
CCCOc1ccc(N2C(=O)CC(NCc3ccc(S(N)(=O)=O)cc3)C2=O)cc1 (stereo unspecified),.,.,.,.,.
COc1cccc(-n2c(-c3cccc(S(=O)(=O)N(C)C)c3)n[nH]c2=S)c1,7.08µM,.,.,/,.
O=C(CS(=O)c1ccc(C(F)(F)F)cc1[N+](=O)[O-])Oc1ccccc1 (stereo unspecified),.,45µM,.,.,.
O=C(O)[C@H]1CCCC[C@@H]1c1c2ccc(=O)c(O)c-2oc2c(O)c(O)ccc12,/,/,/,.,/
O=C1[C@@H]2C(c3cccnc3)=NO[C@@H]2C(=O)N1c1ccc2ccccc2c1,.,14.1µM,.,.,.
C/C(=N\O)c1ccc(OCC(=O)N2CCCCC2)cc1,.,/,/,/,/
SMILES,Tb PYK inh,RE007 growth inh,AMA1-RON2 inh,NS1 inh,LmPK inhibitor
COc1cc(C)cc2c(-c3c(O)cc(O)c4c3C[C@H](C)N[C@@H]4C)cc(-c3cc(-c4c(O)cc(O)c5c4C[C@H](C)N[C@@H]5C)c4cc(C)cc(OC)c4c3O)c(O)c12,/,/,/,7.94µM,/
CCOC(=O)C1CCN(c2ccc(Cl)nn2)CC1,.,.,.,/,.[11.5 µM]
CCCCc1nc2c(c3c1C[C@H](C)OC3)CN(S(=O)(=O)c1ccc(C)cc1)CC2,/,/,/,/,.[11.5 µM]
Cn1c(=O)c(C(=O)COC(=O)c2cc(-c3ccco3)nc3ccccc23)c(N)n(Cc2ccccc2)c1=O,/,/,/,8.91µM,.
CCCOc1ccc(/C(O)=C2/C(=O)C(=O)N(CCCN3CCOCC3)C2c2ccncc2)cc1 (stereo unspecified),/,/,/,10µM,.
S=c1[nH]nc(CSCc2ccccc2Cl)n1C1CCCCC1,?,.,.,/,?
Cc1[nH]n(-c2ccccc2)c(=S)c1C=Nc1ccc([N+](=O)[O-])cc1,2.82µM,.,.,.,.
NC(N)=N/N=C\c1ccc(O)c(C(=O)O)c1,/,/,/,.,/
Oc1ccc(/C=N/Nc2nccnc2Cl)cc1,?,?,.,.,5.01µM
CC1=C/C(=C(\c2cc(C)c(O)c(Br)c2)c2ccccc2S(=O)(=O)O)C=C(Br)C1=O,?,?,?,.,7.94µM
Brc1ccc2nc(SCCOc3ccccc3)[nH]c2c1,.,/,/,/,/
CCCCc1c(-c2ccccc2)ncn1CCc1ccccc1OC,.,.,.,/,/
Cn1c(=O)c2c([nH]c(=S)n2Cc2ccc(Cl)cc2)n(C)c1=O,3.55µM,.,.,.,?
S=c1[nH]nc(-c2ccco2)n1C1CCCCC1,?,.,.,?,25.1µM
COc1ccc(-c2cn3nc4c(nc3n2)CCCC4)cc1,.,.,.,.,16µM
NC1=NC([S][Hg][c]2ccc(N)cc2)c2ncn([C@@H]3O[C@H](CO)[C@@H](O)[C@@H]3O)c2N1 (stereo partly specified),/,/,/,.,/
Cc1c(Cl)cccc1NS(=O)(=O)c1ccc(-c2cnc(C3CC3)o2)cc1,.,/,/,/,/
COc1cc2c(cc1OC)-c1n[nH]c(=S)n1C(C)(C)C2,?,.,.,/,17.8µM
S=c1[nH]nc(-c2ccco2)n1-c1ccc(Cl)cc1,?,.,.,.,17.8µM
O=C(N=c1nc2ccccn2s1)c1ccccc1,?,.,.,11.2µM,3.55µM
Cc1csc(=NC(=O)c2ccccc2)n1C,.,.,.,.,.
CSc1ccccc1C(=O)Nc1nc2ccccc2[nH]1,.,.,.,/,.
Cc1ccccc1CSCC1Nc2ccc(C(=O)NCCc3ccccc3)cc2NC1=O (stereo unspecified),?,32µM,.,/,/
c1ccc(-c2nnc(NC3=NCCC3)o2)cc1,.,.,.,.,20µM
Cc1ccc(O)c(-c2cc3ccccc3[nH]2)c1,.,35.5µM,?,.,.
SMILES,Tb PYK inh,RE007 growth inh,AMA1-RON2 inh,NS1 inh,LmPK inhibitor
Cc1nc([N+](=O)[O-])cn1-c1ccc([N+](=O)[O-])cc1,.,/,/,/,/
O=S(=O)(Nc1cccnc1)c1cccc(C(F)(F)F)c1,.,.,.,.,.
COC(=O)C1=C(C(=O)OC)[C@@H]2N(Cc3ccccc3)c3ccccc3[C@@]23C[C@@H](C(=O)OC)N(S(=O)(=O)c2cccs2)C3=N1,/,/,/,/,.[11.5 µM]
CCCCCOc1ccc(C2SC(=O)NC2=O)cc1OCC (stereo unspecified),.,/,/,/,/
S=c1[nH]nc(-c2ccco2)n1-c1cccc2ccccc12,2.82µM,.,.,.,7.94µM
COC(=O)c1ccc(OC(=O)CS(=O)c2ccccc2[N+](=O)[O-])cc1 (stereo unspecified),.,.,.,.,.
COc1cc(C=C2C(=O)C=CC2=O)ccc1O,3.55µM,2µM,?,/,/
O=C1N[C@@]2(CN3CCC2CC3)C(=O)N1CN(Cc1ccccc1)c1ccccc1,/,/,/,.,/
CC(C)CC(NC(=O)CNC(=O)C(Cc1ccc(O)cc1)NC(=O)C(CO)NC(=O)C(Cc1c[nH]c2ccccc12)NC(=O)C(Cc1cnc[nH]1)NC(=O)C1CCC(=O)N1)C(=O)NC(CCCN=C(N)N)C(=O)N1CCCC1C(=O)NCC(N)=O (stereo unspecified),.,/,/,/,/
O=C(O)CCCCn1cnc2c(=S)nc[nH]c21,/,/,/,.,/
Cc1cccc(CS(=O)(=O)CC2Nc3ccc(C(=O)NCc4ccccc4)cc3NC2=O)c1 (stereo unspecified),.,/,/,/,/
CCOC(=O)C1=C(C)N(c2ccccc2)C(=O)/C1=C\c1ccc(O)c(OC)c1,.,.,?,2.51µM,?
CCC(NC(=O)Nc1cc(OC)ccc1OC)c1c(-n2cccc2)sc2c1CCN(CC)C2 (stereo unspecified),.,/,/,/,/
